Assay results from the supplement of paper PMC3414501.
Structures can show the parent of a compound that is named as a salt.

Legend:
[1] = system: S. cerevisiae SK1 pCDA2-eGFP (USY613), sporulating; assay: CDA2-GFP sporulation assay sensitivity score (z-score vs DMSO controls); higher = stronger inhibition of sporulation, active = hit call of the paper;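 further: active if sensitivity score above 5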
[2] = system: S. cerevisiae NKY1551 his4x/his4B, sporulating; assay: HIS4 meiotic recombination assay sensitivity score (z-score vs DMSO controls); higher = stronger inhibition of sporulation/recombination, active = hit call of the paper;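 further: active if sensitivity score above 5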
[3] = system: S. cerevisiae AD1-9 (efflux-pump deficient), vegetative growth in YPD; assay: growth sensitivity score (doubling time z-score vs DMSO controls); higher = slower growth, strongly negative scores also mark growth inhibition (complete suppression), active = hit call of the paper
How it was run: (§1)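 Optical density of Saccharomyces cerevisiae cultures in microtiter plates was followed every 15 min for 24 hours after seeding at an OD600 of 0.065. Eight solvent-only wells were run per experiment. Growth sensitivity scores were found by subtracting the solvent-only mean from the compound mean and dividing by the solvent-only standard deviation.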

[4] = system: S. cerevisiae BY4741 (wild-type), vegetative growth in YPD; assay: as above
How it was run: as §1

Row | Structure (SMILES) | CDA2-GFP sporulation assay sensitivity score [1] | HIS4 meiotic recombination assay sensitivity score [2] | growth sensitivity score [3] | growth sensitivity score [4]
1 | CC#C[C@]1(O)CC[C@H]2[C@@H]3CCC4=CC(=O)CCC4=C3[C@@H](c3ccc(N(C)C)cc3)C[C@@]21C [Mifepristone] (stock concentration (mM, diluted 1:100): 10) | 9.91 (inactive) | 2.99 (inactive) | 172 (active) | -2.51
2 | CCCCCNC(=N)N/N=C/c1c[nH]c2ccc(OC)cc12 [Tegaserod maleate] (stock concentration (mM, diluted 1:100): 7.2) | -3.28 (inactive) | -0.84 (inactive) |  | 
3 | c1ccc(-c2ccc(C(c3ccccc3)n3ccnc3)cc2)cc1 (stereo unspecified) [Bifonazole] (stock concentration (mM, diluted 1:100): 10) | 0.04 (inactive) | -0.93 (inactive) |  | 
4 | OCCN1CCN(CCCN2c3ccccc3Sc3ccc(C(F)(F)F)cc32)CC1 [Fluphenazine hydrochloride] (stock concentration (mM, diluted 1:100): 10) | -0.3 (inactive) | 7.55 (active) |  | 
5 | COc1cc(/C=C/c2ccc(O)cc2)cc(OC)c1 [Pterostilbene] (stock concentration (mM, diluted 1:100): 10) | -2.39 (inactive) | -0.31 (inactive) |  | 
6 | COc1ccc(C(=O)NCc2ccc(OCCN(C)C)cc2)cc1OC [Itopride hydrochloride] (stock concentration (mM, diluted 1:100): 8.2) | -0.55 (inactive) | -1.08 (inactive) | -1.3 (inactive) | -0.67 (inactive)
7 | CN[C@H]1CC[C@@H](c2ccc(Cl)c(Cl)c2)c2ccccc21 [Sertraline] (stock concentration (mM, diluted 1:100): 9) | -0.26 (inactive) | -0.61 (inactive) |  | 
8 | CN1CCN(CCCN2c3ccccc3Sc3ccc(C(F)(F)F)cc32)CC1 [Trifluoperazine dihydrochloride] (stock concentration (mM, diluted 1:100): 10) | -0.39 (inactive) | -2.62 (inactive) |  | 
9 | Cc1cccc(C)c1NC(=O)C(C)N (stereo unspecified) [Tocainide] (stock concentration (mM, diluted 1:100): 10) | 0.62 (inactive) | 0.7 (inactive) | 1.11 (inactive) | -0.53 (inactive)
10 | Nc1nc(N)nc(-c2cc(Cl)ccc2Cl)n1 [Irsogladine maleate] (stock concentration (mM, diluted 1:100): 6.9) | 0.91 (inactive) | -0.77 (inactive) | -0.44 (inactive) | -1.26 (inactive)
11 | C[C@]12CC[C@@H]3c4ccc(OS(=O)(=O)O)cc4CC[C@H]3[C@@H]1CCC2=O (stock concentration (mM, diluted 1:100): 10) | 4.09 (inactive) | 1.4 (inactive) | 0.01 (inactive) | -0.87 (inactive)
12 | N#Cc1ccc(C(c2ccc(C#N)cc2)n2cncn2)cc1 [Letrozol] (stock concentration (mM, diluted 1:100): 10) | 1.08 (inactive) | -0.01 (inactive) | 20.4 (active) | -0.45 (inactive)
13 | CC(C)[C@H](N)C(=O)OCCOCn1cnc2c(=O)nc(N)[nH]c21 [Valaciclovir hydrochloride] (stock concentration (mM, diluted 1:100): 9) | 0.8 (inactive) | 0.04 (inactive) | -0.28 (inactive) | 0.36 (inactive)
14 | CC(C)(C)NC(=O)[C@H]1CC[C@H]2[C@@H]3CC[C@H]4NC(=O)C=C[C@]4(C)[C@H]3CC[C@]12C [Finasteride] (stock concentration (mM, diluted 1:100): 10) | 3.51 (inactive) | 3.09 (inactive) | 20.2 (active) | 1.37 (inactive)
15 | O=C(CCNNC(=O)c1ccncc1)NCc1ccccc1 [Nialamide] (stock concentration (mM, diluted 1:100): 10) | 1.74 (inactive) | -1.89 (inactive) | -0.06 (inactive) | 0.19 (inactive)
16 | Clc1cccc(Cl)c1NC1=NCCN1 [Clonidine] (stock concentration (mM, diluted 1:100): 10) | -1.29 (inactive) | -0.25 (inactive) | -1.44 (inactive) | -1.97 (inactive)
17 | CC1(C)O[C@@H]2[C@@H](CO[C@@]3(COS(N)(=O)=O)OC(C)(C)O[C@@H]23)O1 [Topiramate] (stock concentration (mM, diluted 1:100): 10) | -1.32 (inactive) | 0.22 (inactive) | -0.81 (inactive) | -1.18 (inactive)
